AmpC detergent – qHTS Inhibitors of AmpC Beta-Lactamase (assay with detergent); AmpC hydrolysis of nitrocefin, absorbance 480 nm, 0.01% Triton; AID 485294, 2010; Potency, µM (series often up to 114 µM), hits mostly inhibitors; P00811; actives 0.041% (n = 370,000); further: nearly all actives have a fitted effect of over 25% in size
Target sequence (P00811 whole entry, looked up): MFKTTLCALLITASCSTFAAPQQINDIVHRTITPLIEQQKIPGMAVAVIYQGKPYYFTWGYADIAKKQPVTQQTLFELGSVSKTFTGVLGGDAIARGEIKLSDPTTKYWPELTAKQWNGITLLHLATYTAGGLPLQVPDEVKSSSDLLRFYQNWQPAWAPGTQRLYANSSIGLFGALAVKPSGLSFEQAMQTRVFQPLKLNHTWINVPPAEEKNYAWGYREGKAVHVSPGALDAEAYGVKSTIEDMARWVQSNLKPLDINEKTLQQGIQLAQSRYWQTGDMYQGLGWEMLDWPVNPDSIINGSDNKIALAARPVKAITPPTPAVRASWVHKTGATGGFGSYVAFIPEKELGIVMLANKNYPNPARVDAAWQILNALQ
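AmpC (5.3 nM in the dispensed reagent) in 20 mM phosphate pH 7.0 with 0.01% (detergent screen) or 0.0001% Triton X-100 was preincubated with compounds for 15 min at room temperature. Nitrocefin was then added from an 800 uM solution, and hydrolysis was followed at 480 nm.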
AMA1-RON2 inh – qHTS for Inhibitors of AMA1-RON; Towards Development of Antimalarial Drug Lead: Primary Screen; Plasmodium falciparum AMA1 (3D7) - RON2 peptide interaction; AlphaScreen AMA1-biotinylated RON2 peptide binding; Potency, µM (series often up to 58.2 µM), hits mostly inhibitors; actives 0.2% (n = 360,000); AID 720542, 2013; further: nearly all actives have a fitted effect of over 45% in size
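AMA1 (3D7) with his tag at 25 nM final met compounds first, then biotinylated RON2 peptide at 25 nM; detection used donor plus acceptor beads, 10 µg/mL apiece, read by AlphaScreen after 30 min at room temperature.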
AmpC no deterg – qHTS Inhibitors of AmpC Beta-Lactamase (assay without detergent); AmpC nitrocefin hydrolysis, absorbance 480 nm, 0.0001% Triton; actives 0.52% (n = 330,000); Potency, µM (doses to about 57.1 µM), most hits filed as inhibitors; AID 485341, 2010; further: nearly all actives have a fitted effect of over 20% in size
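20 mM phosphate pH 7.0 + 0.01% (detergent screen) or 0.0001% Triton X-100; 5.3 nM AmpC reagent; cpd preinc 15 min RT; nitrocefin (800 uM stock) to start; A480 q20 s × 4 min; Activity was normalised to no-enzyme and no-compound control wells.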
SARS PLpro yeast – qHTS of Yeast-based Assay for SARS-CoV PLP | Potency, µM (highest dose often 32.9 µM), most hits filed as activators | S. cerevisiae expressing SARS-CoV PLpro, growth rescue | actives 0.19% (n = 330,000); calls by dose curve; further: nearly all actives have a fitted effect of over 55% in size
Vaccinia mCherry – qHTS for Stage-Specific Inhibitors of Vaccinia Orthopoxvirus: mCherry Reporter Primary qHTS. Vaccinia virus mCherry reporter infection, fluorescence. Potency, µM (series often up to 36.5 µM), usual class: inhibitors. actives 0.63% (n = 310,000). AID 720579, 2013; calls by dose curve; tested in A549 cells; further: nearly all actives have a fitted effect of over 35% in size
VACV Venus inh – qHTS for Stage-Specific Inhibitors of Vaccinia Orthopoxvirus: Venus Reporter Primary qHTS. AID 720580, 2013. Potency, µM (titrated, usually from 36.5 µM), most hits filed as inhibitors. Vaccinia virus Venus reporter expression, fluorescence. actives 0.46% (n = 330,000); calls by dose curve; tested in A549 cells; further: nearly all actives have a fitted effect of over 30% in size
Numbers stand for hits; ! = not confirmed by another sample; [ ] = dose if it differs, or a comment. Rows were chosen to be rich in hits. Some 1.4% of all compounds tested hit in one or more screens of this group. Unless noted, the call rests on the fitted dose curve; in most records, active means well fitted curve in the direction sought with a large enough effect; inconclusive means small, poorly fitted or top-dose-only effect, or another doubt; inactive means no such curve, though single readings can be large; an effect the other way counts as inactive or inconclusive.

Results for COc1ccc(S(=O)(=O)Nc2cc3c(cc2NCc2ccccc2)n(C)c(=O)n3C)cc1OC ?
AmpC detergent: inactive; Vaccinia mCherry: inactive; VACV Venus inh: inactive

How did O=[N+]([O-])c1ccc(N2CCN(S(=O)(=O)c3ccccc3)CC2)cc1NCc1cccnc1 do in these assays?
AmpC detergent: inactive; AMA1-RON2 inh: inactive; AmpC no deterg: inactive; SARS PLpro yeast: inactive; VACV Venus inh: 17.8µM

Results for O=[N+]([O-])c1ccc(N/N=C/c2ccc[nH]2)cc1 ?
AmpC detergent: inactive; AMA1-RON2 inh: inactive; AmpC no deterg: inconclusive; SARS PLpro yeast: inactive; Vaccinia mCherry: 5µM; VACV Venus inh: inconclusive

Results for CN(Cc1ccccc1)c1cc2c(c3c1ccn3C)C1CCC2O1 (stereo not drawn) ?
AMA1-RON2 inh: 14µM; Vaccinia mCherry: inactive; VACV Venus inh: inactive

What do the screens show for `Oc1c(C(Nc2ccccn2)c2ccccc2)ccc2cccnc12` (stereo not drawn)?
Vaccinia mCherry: 11.2µM; VACV Venus inh: inconclusive

What do the screens show for `COc1cc(C(=O)Oc2ccccc2/C=N/NC(=O)c2ccc(Cl)cc2)cc(OC)c1OC`?
AmpC detergent: inactive; AMA1-RON2 inh: inactive; AmpC no deterg: inactive; SARS PLpro yeast: inactive; Vaccinia mCherry: inconclusive; VACV Venus inh: inconclusive

What do the screens show for `COc1cc2nc(CCNCc3ccccc3)nc(NC3CCN(C)CC3)c2cc1OC`?
Vaccinia mCherry: inactive; VACV Venus inh: inactive

How did Cc1sc2ccccc2[n+]1CCCC[n+]1c(C)sc2ccccc21 do in these assays?
Vaccinia mCherry: 2.8µM; VACV Venus inh: inconclusive

How did Cc1ccc2cc(CNCc3cccc4ccccc34)c(N3CCC(O)CC3)nc2c1 do in these assays?
Vaccinia mCherry: inactive; VACV Venus inh: inactive

How did COc1cccc(NC(=O)CSc2nnc(NC(=O)NC3CCCCC3)s2)c1 do in these assays?
AmpC detergent: inactive; Vaccinia mCherry: inactive[7.34 µM]; VACV Venus inh: inactive[7.34 µM]

Results for Cc1cccc(-c2cnc(C)nc2C2CCCN(C(=O)c3cccc(Cn4cccn4)c3)C2)c1 (stereo not drawn) ?
Vaccinia mCherry: inactive; VACV Venus inh: inactive

How did Cc1ccccc1Nc1ccc([N+](=O)[O-])cn1 do in these assays?
AmpC detergent: inactive; AMA1-RON2 inh: inactive; AmpC no deterg: inactive; SARS PLpro yeast: inactive; Vaccinia mCherry: inactive; VACV Venus inh: inactive

How did COc1ccc(Cl)cc1N(C)c1nc(N2CCN(S(=O)(=O)c3ccc(C)cc3)CC2)c2ccccc2n1 do in these assays?
Vaccinia mCherry: inactive; VACV Venus inh: inactive

How did Cc1ccc(S(=O)(=O)Nc2cc(=O)[nH]c(SCc3ccccc3Cl)n2)cc1 do in these assays?
AmpC detergent: inconclusive; AMA1-RON2 inh: inactive; AmpC no deterg: 10µM; SARS PLpro yeast: inactive; Vaccinia mCherry: inactive; VACV Venus inh: inconclusive

How did CC(C)OCc1cc(CN2CCN(c3ccccc3)CC2)c(O)c2ncccc12 do in these assays?
AmpC detergent: inactive; Vaccinia mCherry: 11.2µM; VACV Venus inh: inconclusive

Results for CC1CCC(NC(=O)Cn2ncc3ccccc32)CC1 (stereo not drawn) ?
AmpC detergent: inconclusive; AMA1-RON2 inh: inactive; AmpC no deterg: 2.5µM; SARS PLpro yeast: inactive; Vaccinia mCherry: inactive; VACV Venus inh: inactive

Results for COc1ccccc1N1CCN(C(=O)c2cnn(-c3cccc(Cl)c3)c2C2CCN(C(=O)OC(C)(C)C)CC2)CC1 ?
AmpC detergent: inactive; Vaccinia mCherry: inactive; VACV Venus inh: inactive

What do the screens show for `O=S(=O)(c1ccccc1)N1CCN(S(=O)(=O)c2ccc(F)cc2)CC1`?
AmpC detergent: inactive; AMA1-RON2 inh: inactive; AmpC no deterg: inactive; SARS PLpro yeast: inactive

Screening data from PubChem BioAssay.
